# Measurements: article PMC11208138
# What was measured:
# Assay in all cases: cross-link between two proteins; cross-linking mass spectrometry
# [1] = target: Heterogeneous nuclear ribonucleoproteins C1/C2 (UniProt P07910)
# NHP2-like protein 1 = NHP2-like protein 1 (UniProt P55769)
# [2] = target: Ubiquitin carboxyl-terminal hydrolase 39 (UniProt Q53GS9)
# [3] = target: Serine/arginine-rich splicing factor 1 (UniProt Q07955)
# Chain of Serine/arginine-rich splicing factor 1 (Q07955 whole entry): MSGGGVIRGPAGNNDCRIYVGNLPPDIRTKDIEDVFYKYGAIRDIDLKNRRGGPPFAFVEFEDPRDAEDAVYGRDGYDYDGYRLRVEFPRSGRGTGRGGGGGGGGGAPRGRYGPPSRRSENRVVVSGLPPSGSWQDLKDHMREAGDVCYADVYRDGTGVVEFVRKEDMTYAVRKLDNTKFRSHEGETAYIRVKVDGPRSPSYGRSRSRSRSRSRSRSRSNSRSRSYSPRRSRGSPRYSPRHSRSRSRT
# Chain of Heterogeneous nuclear ribonucleoproteins C1/C2 (P07910 whole entry): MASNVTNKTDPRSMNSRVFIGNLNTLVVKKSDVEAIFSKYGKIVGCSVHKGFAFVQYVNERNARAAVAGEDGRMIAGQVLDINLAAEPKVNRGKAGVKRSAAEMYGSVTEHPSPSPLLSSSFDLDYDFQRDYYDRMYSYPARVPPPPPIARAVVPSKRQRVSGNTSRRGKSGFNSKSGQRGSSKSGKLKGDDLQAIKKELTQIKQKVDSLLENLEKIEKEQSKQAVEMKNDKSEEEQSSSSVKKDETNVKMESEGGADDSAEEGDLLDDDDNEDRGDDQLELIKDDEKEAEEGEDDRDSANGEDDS
# Chain of NHP2-like protein 1 (P55769 whole entry): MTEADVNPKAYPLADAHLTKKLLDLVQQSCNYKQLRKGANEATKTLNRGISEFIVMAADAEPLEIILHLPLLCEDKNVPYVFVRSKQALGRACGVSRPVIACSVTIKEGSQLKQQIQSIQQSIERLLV
# Chain of Ubiquitin carboxyl-terminal hydrolase 39 (Q53GS9 whole entry): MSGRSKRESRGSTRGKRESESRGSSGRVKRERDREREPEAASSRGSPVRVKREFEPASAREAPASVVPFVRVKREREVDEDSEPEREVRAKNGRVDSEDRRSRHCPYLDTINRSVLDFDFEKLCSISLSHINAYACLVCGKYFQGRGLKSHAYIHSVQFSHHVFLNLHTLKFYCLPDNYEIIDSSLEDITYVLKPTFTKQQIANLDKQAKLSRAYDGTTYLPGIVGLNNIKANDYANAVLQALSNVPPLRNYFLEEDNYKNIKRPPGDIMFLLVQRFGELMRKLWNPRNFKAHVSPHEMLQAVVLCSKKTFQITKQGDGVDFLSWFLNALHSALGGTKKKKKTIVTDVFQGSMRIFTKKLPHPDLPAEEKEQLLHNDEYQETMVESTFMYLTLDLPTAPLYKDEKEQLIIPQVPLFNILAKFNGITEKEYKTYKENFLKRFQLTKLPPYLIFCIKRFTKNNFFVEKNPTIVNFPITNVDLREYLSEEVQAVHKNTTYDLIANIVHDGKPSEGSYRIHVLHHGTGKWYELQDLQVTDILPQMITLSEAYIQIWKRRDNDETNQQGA
substance,measurement,setting,value
"Survival of motor neuron-related-splicing factor 30, O75940",listed as a hit,[1],yes
"Pre-mRNA-processing factor 6, O94906",listed as a hit,NHP2-like protein 1,yes
same,listed as a hit,[2],yes
"Probable ATP-dependent RNA helicase DDX5, P17844",listed as a hit,[3],yes
